Compound activity: PubChem, National Center for Advancing Translational Sciences (NCATS)
Sampled rows, rich in hits. Any-hit rate of the full collection: about 5.7%.
ClpP mod = qHTS Assay for Activators of ClpP; ATP-dependent Clp protease proteolytic subunit (Bacillus subtilis (strain 168)), P80244; purified B. subtilis ClpP, FRET peptide cleavage, 20 min; Potency, µM (doses to about 57.5 µM), for the others: at the top dose activity change, negative = active; hit rate 1.9% among 340,000; active = well fitted falling curve with a large enough effect; inconclusive = small, poorly fitted or top-dose-only effect; inactive = no such curve, though single readings can be large or run the other way; also: potency is read from the fitted curve at half-maximal effect; the source files actives as falling curves though it sought activators and does not explain the sign; nearly all actives have a fitted effect of over 65% in size
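ClpP 10 microg/mL final, pH 8 Tris/KCl buffer with BSA, glycerol, Tween-20; compound pinned in; FRET-FV substrate; RT 20 min; Ex320/Em430; ΔFRET vs ADEP 5.8 microM, DMSO, no enzyme.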
D3 ag = qHTS of D3 Dopamine Receptor Agonist: qHTS; max activation, %; D(3) dopamine receptor (Homo sapiens), P35462; D3R DiscoveRx beta-arrestin cells, luminescence, 90 min; hit rate 0.58% among 410,000; AID 652048, 2013; in the data active = max activation above about 30%; also: 0% is about no effect
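Agonist mode: compounds and dopamine controls were applied to plated cells for 90 min at 37 degrees C after an overnight attachment at 1500 cells/well. Luminescent read-out followed 30 - 60 minutes at room temperature with DiscoveRx detection reagent.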
GLP1R inv ag = qHTS of GLP-1 Receptor Inverse Agonists (Inhibition Mode). Glucagon-like peptide 1 receptor (Homo sapiens), P43220. HEK293 GLP-1R CRE-luciferase, luminescence, 24 h; GLP-1R form is constitutively active. Potency, µM (top dose mostly 38.3 µM), for inactives: at the top dose activity change, negative = inhibition, usual class: inhibitors. hit rate 1.6% among 410,000. AID 624417, 2012; also: potency is read from the fitted curve at half-maximal effect; % is scaled to controls: 0 for no effect and ±100 for the full control effect; nearly all actives have a fitted effect of over 55% in size
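GLP-1R inverse agonism mode: basal reporter luminescence in engineered HEK293 cells measured after one day of compound exposure at 37 deg C, with a 12 min room-temperature detection step.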
GLP1R ag = qHTS of GLP-1 Receptor Agonists; HEK293 GLP-1R CRE-luciferase, luminescence, 4-6 h; cells express a hypersensitive GLP-1R form; Potency, µM (doses to about 45.6 µM), for inactives: at the highest dose activation, usual class: activators; hit rate 0.007% among 380,000; AID 624172, 2012; also: potency is read from the fitted curve at half-maximal effect; % of control where 0% means no effect
D3 antag = qHTS of D3 Dopamine Receptor Antagonist: qHTS | D(3) dopamine receptor (Homo sapiens), P35462 | D3R cells, DiscoveRx beta-arrestin luminescence, antagonist mode; stronger effect = lower value | max response, negative = inhibition, % | hit rate 2.5% among 360,000 | AID 652054, 2013; in the data active = max response below about -50%; inconclusive = no clear call, values can overlap the other calls; also: % is scaled to controls: 0 for no effect and ±100 for the full control effect
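Cells plated overnight at 1500 cells/well, then exposed to library compounds with dopamine controls for 90 minutes at 37 degrees C. DiscoveRx reagent added for 30–60 minutes at room temperature; luminescence read, quantitative HTS format.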
HEK293 tox = qHTS of GLP-1 Receptor Inverse Agonists: Cytotox Screen | Potency, µM (highest dose often 38.3 µM), for the others: at the highest dose activity change, negative = inhibition, most hits filed as inhibitors | hit rate 0.13% among 410,000 | HEK293 cAMP-luciferase reporter cells, luminescence, 24 h;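 also: loss of luciferase light is scored as toxicity; potency is read from the fitted curve at half-maximal effect; % is scaled to controls: 0 for no effect and ±100 for the full control effect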
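Step one: seed cells (200 cells/uL, DMEM with 10% Nu serum, 1% pen-strep). Step two: 12-hour incubation at 37 deg C. Step three: pin 23 nL compound, incubate 24 hr. Step four: add luciferase reagent, read luminescence 12 min later.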
Starred values were filed as active, the others as inactive; i = inactive; ? = inconclusive; / = not tested or not shown; [ ] = another dose, or the depositor's remark. Unless noted, calls follow the shape of the dose curve; as a rule, active = well fitted curve in the direction sought with a large enough effect; inconclusive = small, poorly fitted or top-dose-only effect, or another doubt; inactive = no such curve, though single readings can be large; an effect the other way counts as inactive or inconclusive.

SMILES | ClpP mod | D3 ag | GLP1R inv ag | GLP1R ag | D3 antag | HEK293 tox
O=C(N/N=C/c1cc([N+](=O)[O-])ccc1O)C1CCCCC1 | 1% | -11 | ? | -7% | -88* | ?
O=C(Cn1c(=O)n(Cc2ccc3c(c2)OCO3)c(=O)c2oc3ccccc3c21)Nc1ccccc1F | -10% | -6 | -13% | / | / | 1%
COc1cccc(CNc2nc3c(-c4cccc(C)c4)nnn3c3ccccc23)c1 | ? | 4 | 6% | -1% | / | -3%
CC1CCN(S(=O)(=O)c2ccc3c(c2)CCN3)CC1 | -23% | 3 | 1% | / | / | 0%
Cc1ccc(S(=O)(=O)N2CCC(C(=O)NCCc3ccccn3)CC2)cc1 | 22µM* | -8 | 15%[0.307 µM] | -7% | -5 | -1%[0.307 µM]
COc1ccc(OC(=O)N(C)C[C@@H]2OCc3cn(nn3)CCCC(=O)N([C@@H](C)CO)C[C@H]2C)cc1 | 0% | -5 | 0% | -2% | -17 | -3%
OC(CNCc1ccccc1)Cn1ccc2ccccc21 (stereo unspecified) | -6% | -10 | ? | 7% | -4 | 11%
O=C(NCCN1CCN(c2ccccc2)CC1)C1CCN(S(=O)(=O)c2cccc3nsnc23)CC1 | 0% | 94* | -12% | -1% | -16 | 1%
O=C1CC(c2ccccc2)=NN1c1nc(-c2ccccc2)cs1 | 1% | 47* | 4% | -4% | 14 | 7%
CCCCn1nnnc1C1(C)CCC(=O)N1CCOC (stereo unspecified) | -1% | 1 | 8% | 0% | 14 | 4%
Cc1cc(C)n(-c2nc3ccccc3[nH]c2=O)n1 | 28µM* | -7 | 18% | 24% | 0 | 16%
COc1ccc(C(=O)NN/C=C/C(=O)c2ccc(Br)cc2)cc1 | -5% | -11 | ? | -2% | -29 | ?
COCCOC(=O)N1CCCCC1c1cc(C(=O)NCc2ccc(Cl)c(Cl)c2)no1 (stereo unspecified) | -2% | 1 | ? | 4% | 8 | -22%
CC(=O)Nc1ccc(Nc2cc(C)nc3c(-c4ccc(Cl)cc4)cnn23)cc1 | ? | -8 | -9% | 5% | 1 | -15%
Cc1cc(Nc2cccc([N+](=O)[O-])c2)n2c(nc3ccccc32)c1C#N | -8% | 4 | ? | -10% | -93* | -23%
C=C1c2c(Cl)ccc(O)c2C(O)=C2C(=O)[C@]3(O)C(O)=C(C(N)=O)C(=O)[C@@H](N(C)C)[C@@H]3[C@@H](O)[C@H]12 | / | 4 | / | / | / | /
O=C(CCN1CCc2ccccc2C1)Nc1ccccc1 | -16% | -11 | -15% | 10% | -73* | 46%
COc1ccc(NC(=O)CSC2=Nc3ccccc3C3=NC(CC(=O)NCc4ccc5c(c4)OCO5)C(=O)N23)cc1 (stereo unspecified) | -1% | -7 | 22% | / | / | -10%
Cc1ccc2[nH]c(C(=O)O)c(NC(=O)CN3CCN(c4cccc(C)c4C)CC3)c2c1 | -8% | 4 | 10µM* | 5% | ? | -18%
CC(=O)c1cccc(Oc2cc(NN3CCCCC3)c([N+](=O)[O-])cc2[N+](=O)[O-])c1 | 0% | 7 | 10µM* | 18% | 3 | ?
Cc1ccc(CNC(=O)CC(C)CC2=NS(=O)(=O)c3ccccc3N2)cc1 (stereo unspecified) | -3% | -4 | 0% | / | / | 13%
Clc1ccccc1CN(Cc1ccccc1)c1ncnc2nc[nH]c12 | 1% | 1 | ? | 3% | -64* | -17%
CCN(CC)CCCNC(=O)CN1C(=O)CCn2nc(-c3cn(C)c4ccccc34)cc21 | -22% | -7 | -1% | / | / | 1%
CC(C)(C)c1ccc(S(=O)(=O)/N=C2\C=C(NS(=O)(=O)c3ccccc3)C(=O)c3ccccc32)cc1 | / | -18 | ? | 2% | ? | ?
CCOCCCNC(=S)NNC(=O)CCn1nc(C)c(Br)c1C | 5% | -35 | 5.6µM* | 3% | -97* | ?
SMILES | ClpP mod | D3 ag | GLP1R inv ag | GLP1R ag | D3 antag | HEK293 tox
Cc1ccc(OCC(=O)OCc2cc(=O)n3c(C)csc3n2)cc1 | 9% | 1 | 7% | / | / | 2%
CC1CN(CCCCSc2ccc(Cl)cc2)CC(C)O1 (stereo unspecified) | -3% | 9 | ? | -5% | 7 | 9%
CC1(C)CC2CC(C)(CN2C(=O)c2cc(-c3ccccc3)on2)C1 (stereo unspecified) | / | 5 | 2.8µM* | 12% | -8 | -3%
COc1cc(C(=O)N2CCCC(C)(C(=O)NS(=O)(=O)C3CC3)C2)cc(OC)c1OC (stereo unspecified) | -2% | 5 | 21% | -1% | 15 | -6%
C=CCNCCCCOc1cccc(Br)c1 | / | -17 | ? | 1% | -62* | 13%
CCCc1ccc(OCC(O)CN2CCc3ccccc3C2)cc1 (stereo unspecified) | 0% | -19 | ? | 6% | -94* | -8%
Cc1cccc(NNC(N)=S)c1 | / | -2 | -1% | -1% | -16 | -1%
O=C(CN1CCC(C(=O)c2ccc3c(c2)OCCO3)CC1)NCc1ccc(F)cc1 | / | -9 | ? | 19% | -3 | 1%
Cc1cccc(CNC(=O)CN2C(=O)C3CCCCN3c3ccc(C(=O)N4CCCC4)cc32)c1 (stereo unspecified) | -5% | 8 | 15% | / | / | -9%
O=C(CCS(=O)(=O)c1ccc(F)cc1)Nc1nc(-c2ccccn2)cs1 | -2% | -1 | ? | 0% | 0 | ?
CCOc1ccccc1-c1n[nH]c(=S)o1 | ? | -18 | -2% | -9% | 13 | 3%
CCOc1ccccc1-c1nc(-c2cc3ccccc3nc2OC)no1 | ? | 34* | -5% | 1% | 28 | 4%
CCN1CCc2c(C#N)c(N3CCOCC3)nc(NCCO)c2C1 | 8.9µM* | -6 | 3% | 5% | -10 | i
O=C(N/N=C/c1ccccn1)c1cc(-c2ccc(Br)cc2)nc2ccccc12 | -1% | -52 | ? | 1% | -95* | ?
O=C(C[n+]1cc(-c2ccc(Cl)cc2)n2c1CCCCC2)c1ccccc1 | 1% | -30 | -10% | 7% | -63* | -1%
Cn1c(=O)[nH]c(=O)c2c1nc(N1CCNCC1)n2Cc1cccc2ccccc12 | -2% | -6 | 17% | 15% | -80* | -2%
COc1cc(NC(=O)CC2C(=O)N(c3cccc(C)c3)C(=O)N2Cc2ccc(F)cc2)cc(OC)c1 (stereo unspecified) | 1% | 0 | ? | / | / | -18%
Cc1ccc(S(=O)(=O)N(Cc2cccc(Cl)c2)C(=O)N2CCN(C)CC2)cc1 | 14µM* | -3 | 12% | -2% | -1 | 2%
